Source: the supplement of paper PMC11732987, “Enantioselective OTUD7B fragment discovery through chemoproteomics screening and high-throughput optimisation” (Communications Chemistry, 2025)
A number with no mark means an inactive call.

Columns and labels:
Experiment in all cases: log2 ratio of Biotin-Ahx-Ub-VS probe labelling (fragment/DMSO); higher = less target engagement (more negative = stronger competition), active = hit call of the paper (q ≤ 0.05, log2 ratio ≤ -1)
Details in all cases: compound concentration: 200 uM; treatment time: 3 h
USP19 = molecular target: T1, USP19 (UniProt O94966)
T1 sequence (whole entry): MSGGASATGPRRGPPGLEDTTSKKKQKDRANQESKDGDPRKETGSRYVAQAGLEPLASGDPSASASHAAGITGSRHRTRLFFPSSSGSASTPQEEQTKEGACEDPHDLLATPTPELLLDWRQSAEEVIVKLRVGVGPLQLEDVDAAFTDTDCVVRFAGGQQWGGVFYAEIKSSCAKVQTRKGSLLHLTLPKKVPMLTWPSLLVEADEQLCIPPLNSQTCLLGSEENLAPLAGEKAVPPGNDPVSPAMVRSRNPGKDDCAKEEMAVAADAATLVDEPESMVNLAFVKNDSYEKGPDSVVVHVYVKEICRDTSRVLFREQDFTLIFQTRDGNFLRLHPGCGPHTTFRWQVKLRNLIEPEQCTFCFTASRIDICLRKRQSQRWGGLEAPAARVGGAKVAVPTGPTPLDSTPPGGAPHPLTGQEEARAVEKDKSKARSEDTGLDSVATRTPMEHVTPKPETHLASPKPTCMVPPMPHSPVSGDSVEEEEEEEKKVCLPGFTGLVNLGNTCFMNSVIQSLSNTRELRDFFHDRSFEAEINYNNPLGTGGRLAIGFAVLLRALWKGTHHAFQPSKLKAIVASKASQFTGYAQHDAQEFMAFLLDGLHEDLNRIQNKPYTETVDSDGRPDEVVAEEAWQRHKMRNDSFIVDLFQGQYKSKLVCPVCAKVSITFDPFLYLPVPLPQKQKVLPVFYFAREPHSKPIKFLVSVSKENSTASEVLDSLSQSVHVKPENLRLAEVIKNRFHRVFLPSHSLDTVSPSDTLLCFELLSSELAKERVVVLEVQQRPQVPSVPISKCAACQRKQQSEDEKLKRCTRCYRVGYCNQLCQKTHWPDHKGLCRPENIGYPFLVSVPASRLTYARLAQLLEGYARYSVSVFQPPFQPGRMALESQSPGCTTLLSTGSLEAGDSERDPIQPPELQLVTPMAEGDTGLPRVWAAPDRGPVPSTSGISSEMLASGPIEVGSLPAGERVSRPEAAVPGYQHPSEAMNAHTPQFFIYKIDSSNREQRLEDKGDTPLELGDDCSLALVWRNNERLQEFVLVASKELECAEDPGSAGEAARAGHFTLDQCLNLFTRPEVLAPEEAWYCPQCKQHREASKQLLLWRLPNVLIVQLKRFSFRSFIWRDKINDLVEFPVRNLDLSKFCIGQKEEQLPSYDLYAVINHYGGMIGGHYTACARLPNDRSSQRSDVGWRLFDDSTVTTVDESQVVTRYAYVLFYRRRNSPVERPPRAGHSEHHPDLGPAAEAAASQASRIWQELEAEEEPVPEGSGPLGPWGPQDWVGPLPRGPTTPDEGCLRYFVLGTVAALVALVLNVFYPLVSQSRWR
Method in brief: (§1)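 HEK293T lysate (495 µg per sample, in Tris/CHAPS/IGEPAL buffer with protease inhibitors) was exposed in triplicate for 3 h to fragment at 200 µM or to vehicle, then to Biotin-Ahx-Ub-VS at 0.5 µM final for 1 h. Labelled DUBs were enriched on NeutrAvidin, digested with LysC and trypsin, and analysed by diaPASEF LC-MS/MS. Spectronaut label-free quantities were normalised to the global median, and values are average log2 ratios of fragment over vehicle from an unpaired t-test. Only proteins with ≥2 unique peptides were used.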

USP22 = molecular target: T2, USP22 (UniProt Q9UPT9)
T2 sequence (whole entry): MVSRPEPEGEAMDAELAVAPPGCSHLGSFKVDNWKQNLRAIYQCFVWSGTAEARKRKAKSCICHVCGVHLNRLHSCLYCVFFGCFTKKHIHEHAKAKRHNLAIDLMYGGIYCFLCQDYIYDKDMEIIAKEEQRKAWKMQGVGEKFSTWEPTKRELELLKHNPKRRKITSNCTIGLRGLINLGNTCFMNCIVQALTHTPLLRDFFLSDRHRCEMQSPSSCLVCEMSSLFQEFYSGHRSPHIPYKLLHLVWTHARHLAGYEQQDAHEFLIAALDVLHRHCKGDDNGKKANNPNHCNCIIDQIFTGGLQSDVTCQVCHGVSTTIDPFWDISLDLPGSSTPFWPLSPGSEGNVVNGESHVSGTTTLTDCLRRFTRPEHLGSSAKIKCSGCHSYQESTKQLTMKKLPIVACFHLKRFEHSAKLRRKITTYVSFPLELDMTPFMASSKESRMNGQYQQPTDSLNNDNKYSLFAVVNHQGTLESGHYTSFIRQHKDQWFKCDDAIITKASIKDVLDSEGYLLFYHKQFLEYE
Method in brief: as §1

USP24 = USP24 (UniProt Q9UPU5)
Sequence of USP24 (Q9UPU5 whole entry): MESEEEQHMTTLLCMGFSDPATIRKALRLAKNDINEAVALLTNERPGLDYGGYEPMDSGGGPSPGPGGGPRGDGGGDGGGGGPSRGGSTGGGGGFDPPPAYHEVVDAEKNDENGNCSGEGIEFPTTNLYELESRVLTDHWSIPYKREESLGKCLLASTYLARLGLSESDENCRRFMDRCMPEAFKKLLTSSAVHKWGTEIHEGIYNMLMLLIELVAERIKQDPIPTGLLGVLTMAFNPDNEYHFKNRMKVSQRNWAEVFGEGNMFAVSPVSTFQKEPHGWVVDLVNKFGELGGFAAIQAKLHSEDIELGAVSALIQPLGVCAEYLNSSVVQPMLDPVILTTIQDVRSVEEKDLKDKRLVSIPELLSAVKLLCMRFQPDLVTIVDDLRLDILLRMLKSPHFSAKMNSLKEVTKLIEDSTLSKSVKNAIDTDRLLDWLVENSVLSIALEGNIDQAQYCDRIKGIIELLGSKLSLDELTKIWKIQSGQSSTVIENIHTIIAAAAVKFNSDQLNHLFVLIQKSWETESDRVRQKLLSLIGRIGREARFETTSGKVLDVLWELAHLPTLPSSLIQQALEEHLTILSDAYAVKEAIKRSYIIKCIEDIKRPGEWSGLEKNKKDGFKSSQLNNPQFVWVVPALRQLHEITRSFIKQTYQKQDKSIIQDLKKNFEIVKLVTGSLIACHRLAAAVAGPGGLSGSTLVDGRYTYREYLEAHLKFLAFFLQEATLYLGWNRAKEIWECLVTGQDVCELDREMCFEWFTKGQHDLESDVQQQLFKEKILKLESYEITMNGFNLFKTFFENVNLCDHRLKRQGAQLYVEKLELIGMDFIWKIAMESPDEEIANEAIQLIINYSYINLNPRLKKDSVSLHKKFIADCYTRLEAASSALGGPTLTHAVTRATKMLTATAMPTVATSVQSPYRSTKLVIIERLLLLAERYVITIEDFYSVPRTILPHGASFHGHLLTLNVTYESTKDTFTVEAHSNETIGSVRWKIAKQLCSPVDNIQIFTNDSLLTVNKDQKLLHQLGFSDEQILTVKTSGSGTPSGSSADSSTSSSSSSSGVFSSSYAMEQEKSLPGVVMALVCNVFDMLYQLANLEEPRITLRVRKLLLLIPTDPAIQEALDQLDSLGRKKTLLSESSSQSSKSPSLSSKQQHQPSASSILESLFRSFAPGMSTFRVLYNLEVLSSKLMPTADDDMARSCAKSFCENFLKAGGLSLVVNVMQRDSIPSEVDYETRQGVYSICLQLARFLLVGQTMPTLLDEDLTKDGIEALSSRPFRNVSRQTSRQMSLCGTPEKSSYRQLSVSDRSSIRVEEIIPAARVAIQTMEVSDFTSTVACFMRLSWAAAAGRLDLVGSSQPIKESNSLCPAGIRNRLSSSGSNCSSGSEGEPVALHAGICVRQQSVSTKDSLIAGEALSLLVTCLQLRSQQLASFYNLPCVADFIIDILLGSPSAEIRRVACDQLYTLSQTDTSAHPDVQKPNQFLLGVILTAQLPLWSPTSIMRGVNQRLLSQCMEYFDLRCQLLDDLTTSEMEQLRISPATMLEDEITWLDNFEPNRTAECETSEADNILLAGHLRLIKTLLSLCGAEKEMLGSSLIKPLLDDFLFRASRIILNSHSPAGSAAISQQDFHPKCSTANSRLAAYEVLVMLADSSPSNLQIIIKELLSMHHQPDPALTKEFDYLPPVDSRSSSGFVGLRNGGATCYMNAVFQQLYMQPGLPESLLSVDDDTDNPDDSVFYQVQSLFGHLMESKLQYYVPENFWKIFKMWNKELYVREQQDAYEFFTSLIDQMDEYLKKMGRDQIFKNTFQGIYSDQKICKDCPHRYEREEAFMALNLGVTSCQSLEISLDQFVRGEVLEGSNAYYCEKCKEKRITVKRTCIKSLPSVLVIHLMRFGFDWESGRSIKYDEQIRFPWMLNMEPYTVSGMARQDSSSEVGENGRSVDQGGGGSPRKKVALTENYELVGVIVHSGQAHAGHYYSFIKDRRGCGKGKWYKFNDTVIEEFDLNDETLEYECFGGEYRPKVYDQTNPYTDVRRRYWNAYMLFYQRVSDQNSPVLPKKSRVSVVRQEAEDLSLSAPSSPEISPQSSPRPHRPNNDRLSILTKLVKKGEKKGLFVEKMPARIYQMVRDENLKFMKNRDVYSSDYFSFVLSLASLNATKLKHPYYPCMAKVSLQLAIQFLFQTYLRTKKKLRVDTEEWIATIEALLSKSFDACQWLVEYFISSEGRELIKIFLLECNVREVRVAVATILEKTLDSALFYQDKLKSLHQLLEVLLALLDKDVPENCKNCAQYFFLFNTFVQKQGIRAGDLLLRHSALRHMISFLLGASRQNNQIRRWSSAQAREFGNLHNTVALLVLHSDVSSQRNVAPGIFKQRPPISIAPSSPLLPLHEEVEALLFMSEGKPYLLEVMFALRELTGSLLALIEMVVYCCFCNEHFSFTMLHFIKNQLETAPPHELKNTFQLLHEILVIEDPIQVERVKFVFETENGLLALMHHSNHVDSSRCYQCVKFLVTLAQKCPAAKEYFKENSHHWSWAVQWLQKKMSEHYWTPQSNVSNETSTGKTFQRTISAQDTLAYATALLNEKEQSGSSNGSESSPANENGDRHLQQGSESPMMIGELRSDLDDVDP
Method in brief: as §1

USP25 = molecular target: T3, USP25 (UniProt Q9UHP3)
T3 sequence (whole entry): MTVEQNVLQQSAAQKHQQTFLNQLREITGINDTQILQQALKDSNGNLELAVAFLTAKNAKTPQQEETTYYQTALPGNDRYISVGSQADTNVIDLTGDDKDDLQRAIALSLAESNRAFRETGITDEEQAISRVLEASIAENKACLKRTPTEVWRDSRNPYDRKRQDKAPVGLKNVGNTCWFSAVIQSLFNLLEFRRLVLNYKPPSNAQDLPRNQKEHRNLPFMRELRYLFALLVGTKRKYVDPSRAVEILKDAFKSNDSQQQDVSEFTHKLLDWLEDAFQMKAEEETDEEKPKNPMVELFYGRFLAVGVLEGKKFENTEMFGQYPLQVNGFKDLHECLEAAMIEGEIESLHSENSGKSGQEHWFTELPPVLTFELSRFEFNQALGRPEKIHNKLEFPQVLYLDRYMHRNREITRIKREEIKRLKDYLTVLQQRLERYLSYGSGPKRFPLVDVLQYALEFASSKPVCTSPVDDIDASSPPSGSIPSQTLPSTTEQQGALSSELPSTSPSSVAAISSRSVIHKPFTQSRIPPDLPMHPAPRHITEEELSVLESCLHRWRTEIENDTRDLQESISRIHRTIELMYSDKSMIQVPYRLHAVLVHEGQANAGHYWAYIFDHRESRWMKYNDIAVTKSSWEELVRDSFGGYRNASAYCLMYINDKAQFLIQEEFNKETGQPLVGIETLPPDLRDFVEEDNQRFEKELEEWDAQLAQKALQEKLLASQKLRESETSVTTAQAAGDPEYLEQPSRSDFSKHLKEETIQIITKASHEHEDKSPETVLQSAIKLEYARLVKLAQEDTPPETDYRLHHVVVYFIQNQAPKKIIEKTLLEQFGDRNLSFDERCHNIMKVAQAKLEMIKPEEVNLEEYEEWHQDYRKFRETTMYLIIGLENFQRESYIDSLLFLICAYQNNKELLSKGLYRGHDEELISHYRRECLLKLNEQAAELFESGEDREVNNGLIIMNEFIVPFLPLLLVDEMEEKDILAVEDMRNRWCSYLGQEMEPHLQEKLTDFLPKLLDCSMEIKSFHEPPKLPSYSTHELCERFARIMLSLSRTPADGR
Method in brief: as §1

USP28 = molecular target: T4, USP28 (UniProt Q96RU2)
T4 sequence (whole entry): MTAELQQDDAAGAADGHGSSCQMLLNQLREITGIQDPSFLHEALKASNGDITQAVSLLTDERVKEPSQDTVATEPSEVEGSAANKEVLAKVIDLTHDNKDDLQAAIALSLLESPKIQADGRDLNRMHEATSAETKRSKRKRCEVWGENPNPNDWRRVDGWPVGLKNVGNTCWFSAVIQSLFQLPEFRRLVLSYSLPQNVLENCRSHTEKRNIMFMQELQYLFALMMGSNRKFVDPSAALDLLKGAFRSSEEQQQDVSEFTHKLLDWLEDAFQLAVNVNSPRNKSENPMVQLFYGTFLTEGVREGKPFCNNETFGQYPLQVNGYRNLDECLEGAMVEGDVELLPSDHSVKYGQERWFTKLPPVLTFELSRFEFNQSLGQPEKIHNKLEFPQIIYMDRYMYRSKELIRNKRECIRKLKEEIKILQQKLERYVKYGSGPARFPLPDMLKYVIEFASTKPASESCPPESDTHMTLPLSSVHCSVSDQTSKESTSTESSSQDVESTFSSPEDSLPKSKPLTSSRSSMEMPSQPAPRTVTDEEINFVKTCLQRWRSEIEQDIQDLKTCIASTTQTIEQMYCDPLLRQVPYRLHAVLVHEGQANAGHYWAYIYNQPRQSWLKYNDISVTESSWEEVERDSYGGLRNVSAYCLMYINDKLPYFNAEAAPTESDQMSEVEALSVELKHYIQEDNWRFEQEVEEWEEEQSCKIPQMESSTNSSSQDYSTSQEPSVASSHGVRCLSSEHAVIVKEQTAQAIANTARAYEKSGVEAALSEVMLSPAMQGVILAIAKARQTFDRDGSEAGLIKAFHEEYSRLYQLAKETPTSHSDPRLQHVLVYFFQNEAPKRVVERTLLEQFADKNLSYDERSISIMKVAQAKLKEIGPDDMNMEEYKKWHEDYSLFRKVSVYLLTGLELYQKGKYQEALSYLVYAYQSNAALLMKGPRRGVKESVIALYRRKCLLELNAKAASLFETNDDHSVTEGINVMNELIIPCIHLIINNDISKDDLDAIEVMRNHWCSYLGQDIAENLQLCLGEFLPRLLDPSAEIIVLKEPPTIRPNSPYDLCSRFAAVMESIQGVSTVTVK
Method in brief: as §1

O=C(CCl)N1CCOC(CCc2ccccc2)C1 (stereo not given)
log2 ratio of Biotin-Ahx-Ub-VS probe labelling (USP19): -0.687 | log2 ratio of Biotin-Ahx-Ub-VS probe labelling (USP22): -0.0816 | log2 ratio of Biotin-Ahx-Ub-VS probe labelling (USP24): -1.37 (active) | log2 ratio of Biotin-Ahx-Ub-VS probe labelling (USP25): -0.497 | log2 ratio of Biotin-Ahx-Ub-VS probe labelling (USP28): -0.802
